For 29 molecules, AC50 and outcome results are on record in PubChem BioAssay (EPA / NIEHS).

Inconclusive results are not listed. The source made the active and inactive calls. How the source made its calls, unless noted: active means hit-call score of the fitted dose curve at least 0.9, where 1 is the maximum; inconclusive means response in the unintended direction; inactive means score below 0.9.

Experiment [1] addresses Retinoic acid receptor alpha (Homo sapiens) (UniProt P10276). Nature of the experiment: NVS_NR_hRARa_Agonist: NovaScreen (NVS) Nuclear Receptor Binding Assay for human Retinoic Acid Alpha Receptor Agonism (RAR) (AID 2283361). The method in brief: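 Agonist-mode TR-FRET binding format using extracted protein, measured at 2 h post-dosing. Initial duplicate single-point screen at 25 uM preceded concentration series for actives; activity was normalized to DMSO baseline.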

For experiment [2], the target named is Glucocorticoid receptor (Homo sapiens) (UniProt P04150). Nature of the experiment: NVS_NR_hGR: NovaScreen (NVS) Nuclear Receptor Binding Assay for human Glucocorticoid Receptor (GR) (AID 2283363). The method in brief: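 Compounds first tested in duplicate at 25 uM, actives followed up in concentration series. Binding to extracted GR protein measured as competitive radioligand displacement, filter scintillation read 16 h post-dosing, normalised to DMSO.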

The target in experiment [3] is mouse Estrogen Receptor alpha (Era), Esr1 (gene 13982) (UniProt P19785). Nature of the experiment: NVS_NR_mERa: NovaScreen (NVS) Nuclear Receptor Binding Assay for mouse Estrogen Receptor alpha (Era) (AID 2283378).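 Further: hit means loss of bound radioligand signal relative to DMSO.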 An outline of the steps:
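Filter radiodetection of radioligand displacement from extracted receptor protein, measured 18 h post-dose. Single 25 uM concentration in duplicate initially, with concentration-series follow-up. Binding loss fitted relative to DMSO.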

For experiment [4], the target named is Agonist Androgen Response Element (ARE), AR (gene 367) (UniProt P10275). The experiment can be described thus: OT_AR_ARELUC_AG_1440: Odyssey Thera (OT) 24-hour CHO-K1 Luciferase Assay for Agonist Androgen Response Element (ARE) (AID 2283379). An outline of the steps: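 Readout: luciferase bioluminescence from CHO-K1 ARE-luc cells, measured 24 h post-dosing; agonism = increased mean luminescence vs DMSO controls, fitted in positive direction.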

Experiment [5] has as its target Estrogen receptor beta (Homo sapiens) (UniProt Q92731). The experiment can be described thus: OT_ER_ERbERb_1440: Odyssey Thera (OT) 24-hour HEK293T Protein-Complementation Assay for Estrogen Receptor-beta/-beta Homodimer (AID 2283380).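 Further: fluorescence gain from ER beta LBD homodimer complementation read by laser scanning cytometry; scored as signal increase over DMSO baseline for both agonists and antagonists.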 The method in brief: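 Fluorescence increase, nuclear for agonists or whole-cell for antagonists, relative to DMSO vehicle, quantified by laser scanning cytometer after fixation and Draq5 staining. Readout from 24 h treatment of HEK293T cells carrying complementation-paired ER beta LBD (aa 310-547).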

The target of experiment [6] is Estrogen receptor (Homo sapiens) (UniProt P03372). Nature of the experiment: OT_ERa_GFPERaERE_0480: Odyssey Thera (OT) 8-hour HeLa Transcription Induction Assay for Estrogen Receptor (AID 2283381; active means hit-call score of the fitted dose curve at least 0.9, where 1 is the maximum; inactive means score below 0.9). An outline of the steps:
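Fluorescence microscopy with high-content image analysis measures ERE-driven GFP induction in HeLa cells at 8 h post-dose. Increases fitted against DMSO baseline.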

For experiment [7] the target is unchanged. Nature of the experiment: OT_ERa_GFPERaERE_0120: Odyssey Thera (OT) 2-hour HeLa Transcription Induction Assay for Estrogen Receptor (AID 2283382). An outline of the steps:
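Fluorescence-microscopy images of the GFP-ERα/ERE reporter, scored by high-content image algorithms, give the readout. HeLa exposure lasted 2 h, and only signal increase over DMSO was fitted.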

Experiment [8] deals with Peroxisome proliferator-activated receptor gamma (Homo sapiens) (UniProt P37231). Nature of the experiment: OT_PPARg_PPARgSRC1_0480: Odyssey Thera (OT) 8-hour Protein-Complementation Assay for Peroxisome Proliferator-activated Receptor Gamma / SRC-1 Co-activator (AID 2283387).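 Further: nuclear to cytoplasmic split Venus YFP fluorescence ratio reporting PPARg SRC-1 interaction.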 The method in brief: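 Protein-fragment complementation of split Venus YFP reports PPARg/SRC-1 interaction in HEK293T (transfected 48 h before treatment), exposed 8 h. Readout: N/C fluorescence ratio at 488 nm from imaging, Draq5 for segmentation, positive fit relative to DMSO.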

For experiment [9] the target is unchanged. The experiment can be described thus: OT_PPARg_PPARgSRC1_1440: Odyssey Thera (OT) 24-hour Protein-Complementation Assay for Peroxisome Proliferator-activated Receptor Gamma/ SRC-1 Co-activator (AID 2283388).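 Further: nuclear to cytoplasmic ratio of reconstituted Venus YFP fluorescence in fixed imaged cells.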 The method in brief: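 Readout is the 488 nm N/C fluorescence ratio from fixed, Draq5-stained HEK293T cells after 24 h compound exposure. Cells carried transiently transfected PPARg and SRC-1 fused to Venus fragments, transfected 48 h before treatment.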

A short description of experiment [10]: CEETOX_H295R_11DCORT: CeeTox H295R High-throughput Steroidogenesis Assay for 11-Deoxycortisol (11DCORT) (AID 2283432; active means hit-call score of the fitted dose curve at least 0.9, where 1 is the maximum; inactive means score below 0.9;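 on AC50: 11-deoxycortisol secreted into the medium measured by LC-MS/MS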). Conditions: actives raise or lower the signal. The method in brief:
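Human adrenal H295R cells were prestimulated with 10 uM forskolin for 48 h, then exposed to test chemical (0.1% DMSO final) for 48 h. Medium 11-deoxycortisol was quantified by MTBE extraction and HPLC-MS/MS; bidirectional fitting relative to DMSO.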

A short description of experiment [11]: CEETOX_H295R_OHPREG: CeeTox H295R High-throughput Steroidogenesis Assay for OH-Pregnenolone (OHPREG) (AID 2283434; active means hit-call score of the fitted dose curve at least 0.9, where 1 is the maximum; inactive means score below 0.9). The settings on record: actives raise or lower the signal. The method in brief: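 Secreted 17alpha-hydroxypregnenolone measured by HPLC-MS/MS after liquid-liquid extraction. Human adrenal H295R cells received 48 h forskolin (10 uM) stimulation before 48 h chemical exposure at 0.1% final DMSO; MTT viability in same wells; bidirectional fit against DMSO.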

For experiment [12], the target named is rat Androgen Receptor (AR), Ar (gene 24208) (UniProt P15207). Nature of the experiment: NVS_NR_rAR: NovaScreen (NVS) Nuclear Receptor Binding Assay for rat Androgen Receptor (AR) (AID 2283366). The method in brief:
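Actives from a duplicate single-concentration (25 uM) primary run went on to concentration series. Displacement of radioligand was counted by filtration and scintillation, 18 h post-dose, using prostate extracts from testosterone-pretreated rats, with DMSO as baseline.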

Experiment [13] relates to guinea pig Dopamine Transporter (DAT), gene 100714898. Nature of the experiment: NVS_TR_gDAT: NovaScreen (NVS) Transporter Assay for guinea pig Dopamine Transporter (DAT) (AID 2283369).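 Further: active compounds lower bound radioligand signal relative to DMSO.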 An outline of the steps:
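Radioligand displacement on membranes from guinea pig striatum, 2 h exposure, bound label counted by filtration and scintillation. Tested at 25 uM in duplicate, then actives in concentration series to 50 uM; DMSO as negative control.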

Experiment [14] deals with human Norepinephrine Transporter (NET), SLC6A2 (gene 6530) (UniProt P23975). The experiment can be described thus: NVS_TR_hNET: NovaScreen (NVS) Transporter Assay for human Norepinephrine Transporter (NET) (AID 2283377).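 Further: cell-free membrane protein extracted from CHO cells expressing human NET; displacement of radioligand from human NET seen as loss of scintillation signal.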 The method in brief: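 Single-concentration duplicate screen at 25 uM, then concentration-response for actives; displacement of specific radioligand from human NET in CHO membrane extracts, filter-based scintillation detection at 1 h relative to DMSO.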

In experiment [15] the target is Bile acid receptor (Homo sapiens) (UniProt Q96RI1). Nature of the experiment: OT_FXR_FXRSRC1_0480: Odyssey Thera (OT) 8-hour HEK293T Protein-Complementation Assay for Farnesoid X receptor/SRC-1 Co-activator (AID 2283383). The method in brief: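 Binding of FXR to coactivator SRC-1 was read as fluorescence from a reconstituted split reporter in HEK293T cells, 8 h after chemical addition. Only increases in signal versus DMSO were fit.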

Experiment [16] has the same target. The experiment can be described thus: OT_FXR_FXRSRC1_1440: Odyssey Thera (OT) 24-hour HEK293T Protein-Complementation Assay for Farnesoid X receptor/SRC-1 Co-activator (AID 2283384). An outline of the steps:
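Protein-fragment complementation: FXR and SRC-1 fused to reporter fragments that reassemble on interaction, read by fluorescence intensity. Human HEK293T cells measured 24 h post-dose; positive-direction fit versus DMSO.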

Bile acid receptor (Homo sapiens), sequence (Q96RI1 whole entry, looked up): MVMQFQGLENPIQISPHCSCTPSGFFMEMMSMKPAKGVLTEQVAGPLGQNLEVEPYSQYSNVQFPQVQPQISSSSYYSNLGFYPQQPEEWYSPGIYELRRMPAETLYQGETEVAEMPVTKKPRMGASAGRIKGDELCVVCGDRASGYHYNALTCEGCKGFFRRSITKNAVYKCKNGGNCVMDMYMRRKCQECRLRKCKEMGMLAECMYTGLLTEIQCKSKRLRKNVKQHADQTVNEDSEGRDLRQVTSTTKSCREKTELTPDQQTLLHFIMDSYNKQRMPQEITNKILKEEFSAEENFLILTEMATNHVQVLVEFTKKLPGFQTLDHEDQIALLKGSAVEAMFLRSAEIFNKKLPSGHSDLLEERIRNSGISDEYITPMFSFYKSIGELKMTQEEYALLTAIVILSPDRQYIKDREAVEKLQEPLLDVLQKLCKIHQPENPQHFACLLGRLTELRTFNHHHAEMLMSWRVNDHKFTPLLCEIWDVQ
mouse Estrogen Receptor alpha (Era), Esr1 (gene 13982), sequence (P19785 whole entry, looked up): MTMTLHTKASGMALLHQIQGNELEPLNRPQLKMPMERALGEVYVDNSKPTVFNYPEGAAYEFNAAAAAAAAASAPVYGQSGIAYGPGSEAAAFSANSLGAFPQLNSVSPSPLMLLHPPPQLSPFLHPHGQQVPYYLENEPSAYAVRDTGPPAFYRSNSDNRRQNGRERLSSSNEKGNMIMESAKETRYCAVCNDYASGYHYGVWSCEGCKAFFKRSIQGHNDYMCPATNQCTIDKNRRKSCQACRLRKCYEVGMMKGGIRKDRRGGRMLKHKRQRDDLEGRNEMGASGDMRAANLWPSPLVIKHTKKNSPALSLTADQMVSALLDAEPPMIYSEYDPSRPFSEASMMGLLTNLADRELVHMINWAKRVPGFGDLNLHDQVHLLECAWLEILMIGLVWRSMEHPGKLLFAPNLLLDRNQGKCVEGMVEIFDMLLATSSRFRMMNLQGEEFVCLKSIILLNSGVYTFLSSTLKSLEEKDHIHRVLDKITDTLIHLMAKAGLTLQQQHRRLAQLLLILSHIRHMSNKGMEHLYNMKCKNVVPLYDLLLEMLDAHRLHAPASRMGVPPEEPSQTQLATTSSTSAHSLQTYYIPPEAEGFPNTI
Peroxisome proliferator-activated receptor gamma (Homo sapiens), sequence (P37231 whole entry, looked up, the tested form may be a part): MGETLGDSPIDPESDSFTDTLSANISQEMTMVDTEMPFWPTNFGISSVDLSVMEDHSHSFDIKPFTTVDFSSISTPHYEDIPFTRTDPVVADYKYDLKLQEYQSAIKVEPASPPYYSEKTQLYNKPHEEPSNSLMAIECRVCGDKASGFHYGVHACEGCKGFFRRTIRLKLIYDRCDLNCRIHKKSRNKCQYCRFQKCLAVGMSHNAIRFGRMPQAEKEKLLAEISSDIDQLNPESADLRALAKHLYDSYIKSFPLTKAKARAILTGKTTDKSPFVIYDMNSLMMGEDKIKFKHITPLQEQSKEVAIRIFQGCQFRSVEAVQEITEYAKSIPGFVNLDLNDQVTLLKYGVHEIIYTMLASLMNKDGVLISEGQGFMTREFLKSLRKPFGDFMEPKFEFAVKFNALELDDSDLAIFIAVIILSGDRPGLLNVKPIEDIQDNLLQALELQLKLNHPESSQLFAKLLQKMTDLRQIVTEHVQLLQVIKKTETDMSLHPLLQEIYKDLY
Estrogen receptor (Homo sapiens), sequence (P03372 whole entry, looked up): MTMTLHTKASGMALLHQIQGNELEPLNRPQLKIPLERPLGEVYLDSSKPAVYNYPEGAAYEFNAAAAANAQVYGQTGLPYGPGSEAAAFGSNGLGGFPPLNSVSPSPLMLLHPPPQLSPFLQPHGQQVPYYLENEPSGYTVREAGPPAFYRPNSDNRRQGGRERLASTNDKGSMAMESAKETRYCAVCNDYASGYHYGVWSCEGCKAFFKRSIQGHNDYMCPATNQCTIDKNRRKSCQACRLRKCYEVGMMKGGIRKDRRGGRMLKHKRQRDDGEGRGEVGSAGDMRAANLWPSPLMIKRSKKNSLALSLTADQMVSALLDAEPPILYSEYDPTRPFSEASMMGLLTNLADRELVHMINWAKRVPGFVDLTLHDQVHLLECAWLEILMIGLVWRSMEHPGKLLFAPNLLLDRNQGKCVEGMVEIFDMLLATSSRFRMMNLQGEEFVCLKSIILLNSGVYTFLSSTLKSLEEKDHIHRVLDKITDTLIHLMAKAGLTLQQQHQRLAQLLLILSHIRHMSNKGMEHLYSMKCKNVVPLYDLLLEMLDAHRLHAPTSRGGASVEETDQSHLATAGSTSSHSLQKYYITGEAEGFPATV
Estrogen receptor beta (Homo sapiens), sequence (Q92731 whole entry, looked up, the tested form may be a part): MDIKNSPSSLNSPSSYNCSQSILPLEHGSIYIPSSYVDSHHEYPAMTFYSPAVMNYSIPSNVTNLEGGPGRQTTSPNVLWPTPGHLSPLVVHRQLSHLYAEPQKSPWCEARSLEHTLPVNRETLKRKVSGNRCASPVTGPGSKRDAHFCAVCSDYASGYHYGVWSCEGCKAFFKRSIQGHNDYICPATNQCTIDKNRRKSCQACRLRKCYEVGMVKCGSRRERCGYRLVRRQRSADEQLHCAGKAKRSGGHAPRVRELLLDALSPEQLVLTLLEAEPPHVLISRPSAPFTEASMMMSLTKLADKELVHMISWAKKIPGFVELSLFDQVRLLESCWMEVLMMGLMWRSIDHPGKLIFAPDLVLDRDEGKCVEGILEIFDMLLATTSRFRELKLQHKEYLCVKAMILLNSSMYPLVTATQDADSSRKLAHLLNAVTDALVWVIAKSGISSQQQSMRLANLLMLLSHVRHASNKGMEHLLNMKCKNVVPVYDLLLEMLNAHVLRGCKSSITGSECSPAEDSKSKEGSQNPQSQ
Agonist Androgen Response Element (ARE), AR (gene 367), sequence (P10275 whole entry, looked up): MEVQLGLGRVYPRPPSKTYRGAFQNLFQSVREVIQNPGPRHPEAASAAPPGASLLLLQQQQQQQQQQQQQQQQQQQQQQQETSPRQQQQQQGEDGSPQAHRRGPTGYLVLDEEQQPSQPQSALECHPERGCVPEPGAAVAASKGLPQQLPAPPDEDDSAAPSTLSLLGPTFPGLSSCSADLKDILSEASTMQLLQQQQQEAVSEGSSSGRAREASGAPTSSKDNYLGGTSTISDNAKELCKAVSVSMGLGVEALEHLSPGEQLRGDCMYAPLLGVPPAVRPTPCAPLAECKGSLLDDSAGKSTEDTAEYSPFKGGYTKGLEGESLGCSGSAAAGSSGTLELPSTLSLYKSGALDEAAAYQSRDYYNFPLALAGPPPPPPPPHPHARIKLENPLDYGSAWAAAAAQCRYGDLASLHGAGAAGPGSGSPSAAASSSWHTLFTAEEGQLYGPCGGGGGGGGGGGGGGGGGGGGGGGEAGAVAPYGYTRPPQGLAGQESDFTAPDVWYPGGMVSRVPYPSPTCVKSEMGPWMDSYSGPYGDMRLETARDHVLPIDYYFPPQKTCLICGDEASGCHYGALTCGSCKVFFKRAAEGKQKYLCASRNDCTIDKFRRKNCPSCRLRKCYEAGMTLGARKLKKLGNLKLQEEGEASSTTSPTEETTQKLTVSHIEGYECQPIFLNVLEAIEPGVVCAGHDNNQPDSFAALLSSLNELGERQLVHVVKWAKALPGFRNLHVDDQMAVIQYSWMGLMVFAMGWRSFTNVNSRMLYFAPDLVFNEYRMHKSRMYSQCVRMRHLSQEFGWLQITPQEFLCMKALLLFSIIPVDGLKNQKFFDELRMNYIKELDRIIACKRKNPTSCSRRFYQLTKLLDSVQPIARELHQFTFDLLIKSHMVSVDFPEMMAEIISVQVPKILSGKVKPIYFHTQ
rat Androgen Receptor (AR), Ar (gene 24208), sequence (P15207 whole entry, looked up): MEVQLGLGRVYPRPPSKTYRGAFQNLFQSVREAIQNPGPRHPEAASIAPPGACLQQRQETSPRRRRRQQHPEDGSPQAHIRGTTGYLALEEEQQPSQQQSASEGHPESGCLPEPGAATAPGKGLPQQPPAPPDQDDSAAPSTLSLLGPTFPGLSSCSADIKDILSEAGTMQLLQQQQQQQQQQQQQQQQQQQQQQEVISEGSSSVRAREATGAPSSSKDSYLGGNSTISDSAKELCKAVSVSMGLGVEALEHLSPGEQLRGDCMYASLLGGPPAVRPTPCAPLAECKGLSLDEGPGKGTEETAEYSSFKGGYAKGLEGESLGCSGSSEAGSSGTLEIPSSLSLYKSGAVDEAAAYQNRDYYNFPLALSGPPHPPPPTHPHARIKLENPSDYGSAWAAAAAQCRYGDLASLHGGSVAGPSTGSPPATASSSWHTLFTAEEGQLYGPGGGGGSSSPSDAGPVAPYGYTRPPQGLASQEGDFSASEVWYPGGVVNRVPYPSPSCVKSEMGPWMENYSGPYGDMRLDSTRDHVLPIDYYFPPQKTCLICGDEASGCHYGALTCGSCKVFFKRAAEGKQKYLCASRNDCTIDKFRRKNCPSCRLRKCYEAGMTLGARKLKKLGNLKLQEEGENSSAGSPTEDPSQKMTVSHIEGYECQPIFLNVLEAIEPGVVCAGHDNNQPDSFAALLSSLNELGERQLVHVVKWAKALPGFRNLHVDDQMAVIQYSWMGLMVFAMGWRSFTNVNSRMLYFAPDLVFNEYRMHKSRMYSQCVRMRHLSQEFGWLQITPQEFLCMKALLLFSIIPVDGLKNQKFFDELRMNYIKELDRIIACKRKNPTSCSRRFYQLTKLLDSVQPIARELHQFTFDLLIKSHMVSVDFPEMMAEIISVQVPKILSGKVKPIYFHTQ
Retinoic acid receptor alpha (Homo sapiens), sequence (P10276 whole entry, looked up): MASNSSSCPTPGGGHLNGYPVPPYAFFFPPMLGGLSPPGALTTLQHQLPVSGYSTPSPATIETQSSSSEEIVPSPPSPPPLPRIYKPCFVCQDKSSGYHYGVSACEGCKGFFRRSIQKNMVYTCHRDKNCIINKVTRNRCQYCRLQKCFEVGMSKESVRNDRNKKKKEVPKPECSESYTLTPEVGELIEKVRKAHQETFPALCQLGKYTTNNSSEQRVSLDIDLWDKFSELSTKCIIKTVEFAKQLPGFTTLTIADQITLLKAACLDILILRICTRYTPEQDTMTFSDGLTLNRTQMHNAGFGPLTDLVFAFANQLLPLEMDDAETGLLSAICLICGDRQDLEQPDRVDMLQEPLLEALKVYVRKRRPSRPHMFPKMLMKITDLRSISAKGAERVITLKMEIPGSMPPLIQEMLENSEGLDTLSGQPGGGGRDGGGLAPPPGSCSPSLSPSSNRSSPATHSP

For orientation: AC50 means the concentration giving half of the maximal activity seen. As to `CCCCCCCCCCCCC[N+](C)(C)Cc1ccccc1`, the AC50 in [1] was 13.4 µM (active); in [3], 8.86 µM (active); in experiment [7] it was 18.1 µM (active); in experiment [10], 0.287 µM (active); in [11] it was 0.59 µM (active). The call in experiment [2], in experiment [4], in experiment [5], in experiment [6], in [8] and in [9] was inactive.
On to `CCN(CC)c1ccc(C=O)c(O)c1`, for which the AC50 in experiment [12] is 25 µM (active); in [13], 15 µM (active); in [14], 25 µM (active).
`C#CC(O)CCC` (configuration not stated): the outcome in experiment [12] was inactive.
`CN1CN(C)CN(C)C1`: the molecule was called inactive in [10] and in experiment [11].
On to `CCCCOC(=O)C(C)O` (configuration not stated), for which the outcome in experiment [6], in experiment [15], in [8] and in experiment [9] was inactive. In [7], the AC50 was 2.95 µM (active).
On to `CCCCOC(=O)[C@H](C)O`, for which the outcome in experiment [6], in [7], in experiment [8] and in experiment [9] was inactive.
For the molecule `CCC(Cc1c(I)cc(I)c(N)c1I)C(=O)O` (configuration not stated), the molecule was called inactive in experiment [3], in experiment [6], in [7], in experiment [15], in [16] and in [8]. Moreover, in experiment [9], the molecule was classed as inactive.
`CCCCCCCCn1sc(Cl)c(Cl)c1=O`: in experiment [3], the AC50 was 25 µM (active). Besides, the call in [6] and in [7] was inactive.
`Cc1ccc(O)c(-n2nc3ccccc3n2)c1`: the half-maximal activity concentration (AC50) in [3] is 6.65 µM (active); in experiment [15], 50 µM (active). For the same molecule, the molecule was classed as inactive in [5], in experiment [6], in experiment [7], in experiment [16], in experiment [8] and in [9].
`CC(C)OC=O`: the call in experiment [6], in [7], in experiment [15], in [16], in experiment [8] and in experiment [9] was inactive.
`CCOCOCC`: the call in experiment [10] and in [11] was inactive.
For `CC(C)Nc1ccc(NC(C)C)c2c1C(=O)c1ccccc1C2=O`, the figures for the AC50 in experiment [5] and in experiment [16] were 19.1 µM (active) and 18.2 µM (active), respectively. In addition, the outcome in [7], in experiment [8] and in experiment [9] was inactive.
For the molecule `CCCCC(CC)COC(=O)c1ccc(N(C)C)cc1` (configuration not stated), the molecule was called inactive in [5], in [6], in [7], in experiment [8], in experiment [9] and in experiment [10]. Also, the figures for the AC50 in [15], in experiment [16] and in experiment [11] were 32.7 µM (active), 50 µM (active) and 6.35 µM (active), respectively.
For the molecule `Nc1cccnc1N`, the call in experiment [10] and in experiment [11] was inactive.
For the molecule `Cc1cccc(C)n1`, the molecule was classed as inactive in experiment [10] and in experiment [11].
As for `CCOC(=O)C1CC(=O)C(=C(O)C2CC2)C(=O)C1` (configuration not stated), the call in experiment [5], in experiment [6], in experiment [7], in experiment [15], in experiment [8] and in experiment [9] was inactive.
With `OCC1CCCO1` (configuration not stated), the result in experiment [4], in experiment [5], in experiment [6], in experiment [7], in experiment [15] and in experiment [8] was inactive. Besides, the molecule was classed as inactive in [9].
Take `OCCC(O)CO` (configuration not stated): the outcome in experiment [10] and in experiment [11] was inactive.
Regarding `F[Si-2](F)(F)(F)(F)F`, the molecule was called inactive in experiment [4], in experiment [5], in [6], in [7], in experiment [15] and in [8]. Besides, the outcome in [9] was inactive.
As to `Oc1ccc2c(c1)CCC2`, in experiment [10], the molecule was classed as inactive.
With `CC1CCCCC1`, the outcome in experiment [10] and in [11] was inactive.
As for `O=C(c1ccccc1)c1ccc(O)cc1O`, the values for the AC50 in experiment [3], in [6] and in experiment [7] were 1.22 µM (active), 8.62 µM (active) and 6.29 µM (active), respectively. For the same molecule, the result in experiment [15], in experiment [16], in experiment [8] and in experiment [9] was inactive.
In the case of `CCOC(OCC)OCC`, the outcome in experiment [5], in experiment [6], in [7], in experiment [8] and in [9] was inactive.
In the case of `CC(C)(C)c1cc(Cc2cc(C(C)(C)C)c(O)c(C(C)(C)C)c2)cc(C(C)(C)C)c1O`, the molecule was called inactive in experiment [5], in experiment [6], in experiment [7], in experiment [15], in [8] and in experiment [9]. Moreover, in [16], the AC50 is 6.6 µM (active).
`CCc1cc(Cc2cc(CC)c(N)c(CC)c2)cc(CC)c1N`: the outcome in [5], in experiment [6], in experiment [7], in experiment [16], in experiment [8] and in [9] was inactive. The AC50 in [15] is 11.8 µM (active).
As to `O=c1[nH]cccc1O`, the AC50 is 8.85 µM (active) in experiment [10] and 6.71 µM (active) in experiment [11].
For the molecule `CC(C)(C)c1cc(CCC(=O)OCC(COC(=O)CCc2cc(C(C)(C)C)c(O)c(C(C)(C)C)c2)(COC(=O)CCc2cc(C(C)(C)C)c(O)c(C(C)(C)C)c2)COC(=O)CCc2cc(C(C)(C)C)c(O)c(C(C)(C)C)c2)cc(C(C)(C)C)c1O`, the molecule was called inactive in experiment [3], in experiment [5], in experiment [6], in [7], in [15] and in [16]. For the same molecule, the result in [9] was inactive.
As for `Cc1ccc([N+](=O)[O-])c(C)c1`, the result in experiment [6], in experiment [7], in experiment [16], in experiment [8] and in [9] was inactive.
Turning to `N#Cc1ccccc1O`, the molecule was classed as inactive in [6], in experiment [7], in experiment [16], in experiment [8], in experiment [9] and in [10]. In [11], the molecule was classed as inactive.
